For 17 compounds, Potency results are on record in PubChem BioAssay (Tox21).

A short description of experiment [1]: qHTS assay to identify small molecule agonists of the vitamin D receptor (VDR) signaling pathway - cell viability counter screen (AID 743224). Also: nearly all actives have a fitted effect of over 50% in size. The method in brief: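 VDR-bla cells, 4 h after plating, exposed to compounds for 16 h at 37C; viability then read in the same wells as CellTiter-Glo luminescence after 30 min at room temperature, following the bla FRET read.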

The nature of experiment [2]: qHTS assay to identify small molecule agonists of the NFkB signaling pathway (AID 1159509; active = well fitted curve in the direction sought with a large enough effect in the signal ratio in the repeat runs, not every such curve was filed as active; the % refers to the signal ratio). The method in brief:
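ME-180 NFkB-bla, 2,000 cells/well, overnight plating; cpd pinned in DMSO, 5 h 37 C; B/G FRET substrate 1.5 h RT; ex 405, em 460/530 nm.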
For orientation: In qHTS, concentration-response curves come from the screen itself.

The nature of experiment [3]: qHTS assay to identify small molecule agonists of the endoplasmic reticulum stress response signaling pathway (AID 1159516; active = well fitted activation curve with a large enough effect in the signal ratio in the repeat runs, not every such curve was filed as active; the % refers to the signal ratio). The method in brief:
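CellSensor ESRE-bla HeLa cells, 1,500 per well, plated overnight, then exposed to compounds for 5 hr at 37 C. Beta-lactamase reporter read with LiveBLAzer B/G FRET substrate after 2 hr at room temperature, 405 nm excitation, 460 and 530 nm emission.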

A short description of experiment [4]: qHTS assay to identify small molecule agonists of the endoplasmic reticulum stress response signaling pathway - cell viability counter screen (AID 1159517; calls by dose curve;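 also: HeLa cells carrying an ER stress response element beta-lactamase reporter; nearly all actives have a fitted effect of over 50% in size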). The method in brief: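 ESRE-bla HeLa cells, 1,500 per well, seeded overnight then treated with compounds for 5 hr at 37 C. After the beta-lactamase read, viability in the same wells is measured by CellTiter-Glo luminescence after 30 min at room temperature.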

The nature of experiment [5]: qHTS assay to identify small molecule antagonists of the retinoid-related orphan receptor gamma (ROR-gamma) signaling pathway - cell viability counter screen (AID 1159520). Also: nearly all actives have a fitted effect of over 50% in size. The method in brief: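 Tet-on ROR gamma CHO cells were given compounds for 2 hr, then doxycycline hyclate at 1 uM final, and incubated 16 hr at 37 C. Viability was measured as ATP content by CellTiter-Glo luminescence.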

The target in experiment [6] is Nuclear receptor ROR-gamma (Homo sapiens) (UniProt P51449). The experiment is described as follows: qHTS assay to identify small molecule antagonists of the retinoid-related orphan receptor gamma (ROR-gamma) signaling pathway (AID 1159521; also: nearly all actives have a fitted effect of over 50% in size; also: potency is read from the fitted curve at half-maximal effect). The method in brief:
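Tet-on ROR-gamma CHO cells with ROR response element-luciferase reporter; compounds added 2 hr before 1 uM doxycycline induction, then 16 hr at 37 C. Antagonism scored as decreased ONE-Glo luminescence.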

Experiment [7] in a line: qHTS assay to identify small molecule agonists of the AP-1 signaling pathway - cell viability counter screen (AID 1159525; calls by dose curve; also: nearly all actives have a fitted effect of over 55% in size). The method in brief:
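AP-1-bla ME-180 cells in Opti-MEM with 0.5% dialyzed FBS, compound exposure 5 h at 37 C in 15-point titration. Viability read in the same wells as ATP content by CellTiter-Glo luminescence, normalised to tetra-n-octylammonium bromide and DMSO controls.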

A short description of experiment [8]: qHTS assay to identify small molecule agonists of the AP-1 signaling pathway (AID 1159526; calls by dose curve).
For experiment [9], the target named is Retinoic acid receptor RXR-alpha (Homo sapiens) (UniProt P19793). The experiment is described as follows: qHTS assay to identify small molecule agonists of the RXR signaling pathway (AID 1159527; calls by dose curve; also: nearly all actives have a fitted effect of over 35% in size). The method in brief:
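GeneBLAzer RXR-alpha-UAS-bla HEK 293T cells in 2% charcoal-stripped FBS medium were exposed to compounds for 16 hr at 37 C in agonist mode. Beta-lactamase reporter read as 460/530 nm FRET ratio after 2 hr substrate loading.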

The nature of experiment [10]: qHTS assay to identify small molecule agonists of the RXR signaling pathway - cell viability counter screen (AID 1159529). Also: nearly all actives have a fitted effect of over 50% in size. Also: potency is read from the fitted curve at half-maximal effect. The method in brief: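 RXR-alpha-UAS-bla HEK 293T cells in medium with 2% charcoal-stripped FBS were pre-incubated 5 hr, then compound-treated 16 hr at 37 C. Viability was read by CellTiter-Glo luminescence in the same wells as the beta-lactamase assay, with tetraoctyl ammonium bromide as positive control.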

Experiment [11] in a line: qHTS assay to identify small molecule antagonists of the retinoid acid receptor (RAR) signaling pathway - cell viability counter screen (AID 1159551). Also: nearly all actives have a fitted effect of over 35% in size. The method in brief: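 C3RL4 RARE-luciferase cells, 1,000/well, incubated overnight, then dosed with compound plus 1 uM retinol (final). After 6 hr at 37 C, viability read by CellTiter-Glo ATP luminescence following 30 min at room temperature.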

Experiment [12] in a line: qHTS assay to identify small molecule antagonists of the retinoic acid receptor (RAR) signaling pathway (AID 1159552; also: nearly all actives have a fitted effect of over 50% in size; also: potency is read from the fitted curve at half-maximal effect). The method in brief:
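Retinol signaling pathway inhibitors screened in C3RL4 RARE-luciferase reporter cells seeded overnight at 37 C, then compounds added with 1 uM (final) retinol as pathway substrate. After 6 hr at 37 C, luciferase luminescence read after 30 min at room temperature.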

Experiment [13] can be described thus: qHTS assay to identify small molecule agonists of the retinoic acid receptor (RAR) signaling pathway (AID 1159553). Also: potency is read from the fitted curve at half-maximal effect. Conditions: C3RL4 RARE luciferase reporter, agonist, 6 h; activation: at 73.3 µM (top of the series). The method in brief:
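C3RL4 RARE-luciferase cells were seeded at 1,000/well and grown overnight at 37 C, then exposed to compounds for 6 hr at 37 C, 5% CO2. Luciferase reagent was added and luminescence was read after 30 min at room temperature.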

A short description of experiment [14]: qHTS assay to identify small molecule antagonists of the vitamin D receptor (VDR) signaling pathway - cell viability counter screen (AID 743225). Also: nearly all actives have a fitted effect of over 50% in size. The method in brief:
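VDR-UAS-bla HEK 293T cells were plated and incubated 4 h at 37C, then dosed with compound plus 3 nM (final) 1-alpha,25-dihydroxyvitamin D3 for 16 h. After the 2 h beta-lactamase read, viability in the same wells was read as CellTiter-Glo luminescence after 30 min at room temperature.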

The nature of experiment [15]: qHTS assay to identify small molecule agonists of the NFkB signaling pathway - cell viability counter screen (AID 1159515; calls by dose curve; also: nearly all actives have a fitted effect of over 55% in size). The method in brief:
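NFkB-bla ME-180 cells, 2,000/well, plated overnight at 37 C; compound added for 5 hr at 37 C. Viability read in the same wells as the bla reporter, by CellTiter-Glo luminescence after 30 min at room temperature.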

Inconclusive results are not listed. Activity calls are given as the source filed them. Unless noted, calls follow the shape of the dose curve; as a rule, active = well fitted curve in the direction sought with a large enough effect in the repeat runs; inconclusive = weak or mixed curves; inactive = no such curve, though single readings can be large; an effect the other way counts as inactive or inconclusive.

Chain of Retinoic acid receptor RXR-alpha (Homo sapiens) (P19793 whole entry, looked up): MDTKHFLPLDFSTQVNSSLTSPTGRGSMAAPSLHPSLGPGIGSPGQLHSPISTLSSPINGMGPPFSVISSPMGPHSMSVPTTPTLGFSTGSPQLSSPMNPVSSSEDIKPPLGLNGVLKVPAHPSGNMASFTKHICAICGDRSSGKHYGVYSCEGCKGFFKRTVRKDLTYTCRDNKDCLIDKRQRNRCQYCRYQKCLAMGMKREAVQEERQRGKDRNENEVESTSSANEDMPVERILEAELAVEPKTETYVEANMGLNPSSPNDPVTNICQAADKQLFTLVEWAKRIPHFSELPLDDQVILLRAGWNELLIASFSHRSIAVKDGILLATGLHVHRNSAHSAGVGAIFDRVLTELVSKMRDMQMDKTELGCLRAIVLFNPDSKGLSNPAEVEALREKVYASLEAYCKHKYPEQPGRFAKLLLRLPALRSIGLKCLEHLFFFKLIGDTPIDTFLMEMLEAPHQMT

`Cc1cc(C)c(N)cc1C`: the Potency result in experiment [1], in [2], in experiment [3], in [4], in [5] and in experiment [6] was “inactive” throughout. Besides, the Potency entry in experiment [7], in [8], in [9], in [10], in [11] and in experiment [12] was “inactive” each time. Further, in experiment [13], the Potency result was “inactive”.

With `O=C(O)C[C@H](NC(=O)OCc1ccccc1)C(=O)O`, the Potency entry in [1], in experiment [14], in experiment [2], in experiment [3], in experiment [4] and in experiment [5] was “inactive” in each case. In addition, the Potency result in [6], in [7], in [8], in experiment [9], in experiment [10] and in [11] was “inactive” in each case. Further, the Potency result in experiment [12] and in [13] was “inactive” in each case.

Turning to `Brc1cc2ccccc2c2ccccc12`, the Potency result in experiment [1], in experiment [14], in experiment [2], in experiment [15], in [7] and in experiment [12] was “inactive” each time. Also, the Potency result in experiment [13] is “inactive”. In addition, in [6], the Potency is 21.8 µM (active).

For `C=CC(=O)OCC1CC2CC1C1CCC(COC(=O)C=C)C21` (centres undefined), the Potency result in experiment [2], in experiment [15] and in experiment [7] was “inactive” in each case. For the same compound, the Potency is 54.5 µM (active) in [6], 43.6 µM (active) in experiment [10] and 8.63 µM (active) in [12].

On to `CCCCCCCC/C=C\CCCCCCCCCCCC(=O)O`, for which the Potency result in experiment [1], in experiment [14], in experiment [2], in experiment [3], in experiment [4] and in experiment [5] was “inactive” throughout. Also, the Potency entry in experiment [6], in experiment [7], in experiment [8], in experiment [9], in experiment [10] and in [11] was “inactive” in each case. For the same compound, the Potency entry in [12] and in [13] was “inactive” in each case.

For the compound `CC(=O)c1ccc([N+](=O)[O-])cc1`, the Potency entry in experiment [1], in experiment [14], in experiment [2], in experiment [15], in experiment [7] and in experiment [8] was “inactive” in each case. Moreover, the Potency result in experiment [10], in experiment [11], in experiment [12] and in experiment [13] was “inactive” in each case.

For the compound `CCC1(CO)COCOC1`, the Potency result in experiment [14], in experiment [2], in [3], in [4], in experiment [5] and in experiment [6] was “inactive” throughout. Further, the Potency entry in experiment [7], in [8], in experiment [9], in experiment [10], in experiment [11] and in [12] was “inactive” in each case. In addition, in [13], the Potency entry is “inactive”.

As for `CN1C(=O)N(c2ccccc2Br)Cc2cnc(Nc3ccc4c(c3)OCC(CO)O4)nc21` (centres undefined), the Potency entry in [2], in [15], in [7], in experiment [9] and in [13] was “inactive” throughout. Moreover, the Potency in experiment [6] is 54.5 µM (active); in experiment [10], 0.245 µM (active).

Turning to `Cc1[nH]cnc1CN1CCc2c(c3ccccc3n2C)C1=O`, the Potency result in [1], in experiment [14], in experiment [2], in experiment [3], in [4] and in [5] was “inactive” throughout. For the same compound, the Potency result in experiment [6], in [7], in experiment [8], in experiment [9], in experiment [10] and in experiment [11] was “inactive” each time. Also, the Potency entry in experiment [12] and in experiment [13] was “inactive” in each case.

On to `CCCCCCC(C)(C)C(=O)O`, for which the Potency result in [1], in experiment [14], in experiment [2], in experiment [3], in experiment [4] and in experiment [5] was “inactive” each time. Moreover, the Potency result in experiment [6], in experiment [7], in experiment [8], in [9], in experiment [10] and in [11] was “inactive” in each case. In addition, the Potency entry in experiment [12] and in experiment [13] was “inactive” throughout.

In the case of `O=[N+]([O-])c1ccc(O/N=C/c2cc(Br)c(O)c(Br)c2)c([N+](=O)[O-])c1`, the Potency entry in experiment [1], in experiment [2], in experiment [15], in experiment [7] and in [11] was “inactive” throughout. Moreover, in experiment [6], the Potency is 6.82 µM (active).

For the compound `CC(C)(c1ccccc1)c1ccccc1`, the Potency entry in [1], in [14], in [2], in experiment [3], in experiment [4] and in experiment [5] was “inactive” throughout. The Potency result in experiment [6], in [7], in experiment [8], in [9], in experiment [10] and in experiment [11] was “inactive” each time. Besides, the Potency entry in experiment [12] and in [13] was “inactive” in each case.

As to `Nc1ncnc2c1ncn2[C@H]1CC[C@@H](CO)O1`, the Potency entry in [1], in experiment [2], in experiment [3], in experiment [4], in [5] and in experiment [6] was “inactive” in each case. In addition, the Potency entry in experiment [7], in [8], in experiment [9], in [10], in [11] and in experiment [12] was “inactive” each time. Also, the Potency result in [13] was “inactive”.

As to `Nc1ccc(N=Nc2ccccc2)c(N)c1`, the Potency entry in [14], in experiment [2], in experiment [15], in [6], in experiment [7] and in experiment [11] was “inactive” each time. The Potency entry in experiment [12] was “inactive”. Besides, the Potency in experiment [13] was 0.238 µM (active).

Take `CCC1CO1` (centres undefined): the Potency entry in experiment [1], in experiment [14], in [2], in [3], in [4] and in experiment [5] was “inactive” throughout. Moreover, the Potency entry in [6], in experiment [7], in experiment [8], in [9], in [10] and in experiment [11] was “inactive” in each case. The Potency result in experiment [12] and in experiment [13] was “inactive” throughout.

On to `CC(=O)c1cc2ccccc2s1`, for which the Potency result in experiment [1], in experiment [14], in experiment [2], in experiment [3], in experiment [4] and in experiment [5] was “inactive” throughout. Also, the Potency result in [6], in [7], in [8], in [9], in experiment [10] and in experiment [11] was “inactive” throughout. Besides, the Potency entry in [12] and in experiment [13] was “inactive” each time.

For the compound `Clc1cc(Cl)nc(Cl)n1`, the Potency result in experiment [1], in [14], in experiment [2], in [15], in experiment [6] and in experiment [7] was “inactive” throughout. For the same compound, the Potency result in experiment [8], in experiment [9], in experiment [10], in [11], in experiment [12] and in experiment [13] was “inactive” in each case.
